Where a name gives a salt, the structure may show the parent alone.

Among the data in the supplement of paper PMC7156485 are H1.0 immunofluorescence intensity values, retold here.
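Note: TDF is a line of transformed human dermal fibroblasts of mesenchymal origin.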

In this assay the test system is HCC1569. As to the kind of experiment: H1.0 immunofluorescence intensity relative to DMSO (% of DMSO); higher = stronger H1.0 induction, active = 140 or more. As to conditions: concentration: 10 µM; 24 h. The procedure, abridged: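 Cell number or H1.0 nuclear intensity appears as percent of the plate control, based on the median of replicates. Measurements came from HCC1569 and TDF cells exposed in triplicate to compounds at 10 µM for 24 h at 37 °C, then imaged in six fields per well at ×10. Positional effects were smoothed out of HCC1569 values.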
Regarding `Clc1ccc(Nc2nnc(Cc3ccncc3)c3ccccc23)cc1` [Vatalanib], the H1.0 immunofluorescence intensity was 105 (inactive).
For `C[C@@H](c1nc(-c2ccc(C#N)cc2)cs1)[C@](O)(Cn1cncn1)c1ccc(F)cc1F`, the H1.0 immunofluorescence intensity is 129 (inactive).
The figure for `Cl.NCCCCC(=O)O` [5-Aminovaleric acid hydrochloride] is 91.6 (inactive); for `CNC(=O)c1ccccc1Sc1ccc2c(C=Cc3ccccn3)n[nH]c2c1` [Axitinib] it is 134 (inactive); for `CN1CCCC1c1cccnc1.O=C(O)C(O)C(O)C(=O)O.O=C(O)C(O)C(O)C(=O)O` (single isomer, unassigned; (-)) [(-)-Nicotine hydrogen tartrate salt] it is 99.2 (inactive).
For the molecule `CCCCCCCCCCCCCC=CC(O)C(CO)NC(=O)CCCCC` (stereo not given) [C6 Ceramide], the H1.0 immunofluorescence intensity is 101 (inactive).
With `O=C(O)CCCc1c[nH]c2ccccc12` [Indole-3-butyric acid] the figure was 86.6 (inactive); with `CC(C[N+](C)(C)C)OC(N)=O.[Cl-]` (stereo not given) [Bethanechol chloride], 99.3 (inactive); with `O=C1OC(=CBr)CCC1c1cccc2ccccc12` (stereo not given) [Bromoenol lactone], 112 (inactive).
With `CC(NC(=O)CCc1nc(=O)c2ccccc2[nH]1)c1ccccc1` (stereo not given) the figure was 105 (inactive).
With `CCCN(CCC)CCc1cccc2c1CC(=O)N2.Cl` [Ropinirole hydrochloride] the figure was 101 (inactive); with `Cc1[nH]c2ccccc2c1C1=C(NCCc2ccc(F)cc2)C(=O)N(C)C1=O`, 113 (inactive); with `O=C(O)c1cn(C2CC2)c2cc(N3CCNCC3)c(F)cc2c1=O` [Ciprofloxacin], 102 (inactive).
As for `COc1ccc2cc1Oc1ccc(cc1)CC1c3c(cc4c(c3Oc3cc5c(cc3OC)CCN(C)C5C2)OCO4)CCN1C` (stereo not given) [Cepharanthine], the H1.0 immunofluorescence intensity is 129 (inactive).
With `COc1ccc(S(=O)(=O)Nc2nc(-c3cccc([N+](=O)[O-])c3)c(CN3CCCCC3)s2)cc1OC` the figure was 110 (inactive); with `CCC(C)(C)c1ccc(CC(C)CN2CC(C)OC(C)C2)cc1` (stereo not given) [Amorolfine], 110 (inactive).
The figure for `CC(C)(Oc1ccc(CCNC(=O)c2ccc(Cl)cc2)cc1)C(=O)O` [Bezafibrate] is 105 (inactive); for `c1ccc2c(Oc3nc(Nc4ccc(N5CCOCC5)cc4)c4ncn(C5CCCCC5)c4n3)cccc2c1` it is 150 (active); for `COc1ccnc(CS(=O)c2nc3cc(OC(F)F)ccc3[n-]2)c1OC.O.[Na+]` (stereo not given) it is 100 (inactive).
With `CCOC(=O)[C@H](CCc1ccccc1)N[C@@H](C)C(=O)N1CCC[C@H]1C(=O)O.O=C(O)C=CC(=O)O` the figure was 100 (inactive); with `CCOc1cc2ncc(C#N)c(Nc3ccc(F)c(Cl)c3)c2cc1NC(=O)/C=C/CN(C)C`, 84.6 (inactive); with `CCC1(C)CC(=O)NC1=O` (stereo not given) [Ethosuximide], 88 (inactive).
For the molecule `CCN(CC)CC(=O)Nc1c(C)cccc1C.Cl.O` [Lidocaine.HCl.H2O], the H1.0 immunofluorescence intensity was 103 (inactive).
With `CCN(CC)CC#CCOC(=O)C(O)(c1ccccc1)C1CCCCC1.Cl` (stereo not given) [Oxybutynin Chloride], the H1.0 immunofluorescence intensity is 97.4 (inactive).
For the molecule `CCn1cc(C(=O)O)c(=O)c2cc(F)c(N3CCNC(C)C3)c(F)c21` (stereo not given) [Lomefloxacin], the H1.0 immunofluorescence intensity is 100 (inactive).
As to `CC1(COc2ccc(CC3SC(=O)NC3=O)cc2)CCCCC1` (stereo not given) [Ciglitazone], the H1.0 immunofluorescence intensity was 96.6 (inactive).
Regarding `O=S1(=O)CCN(CN2CCS(=O)(=O)NC2)CN1`, the H1.0 immunofluorescence intensity was 94 (inactive).
For `CCCCCC=CCC=CCC=CCCCCCCC(=O)O` [Dihomo-γ-linolenic acid], the H1.0 immunofluorescence intensity was 97.7 (inactive).
With `CN(C)c1ccccc1CN1CCCN(Cc2ccccc2N(C)C)C1c1ccncc1` the figure was 137 (inactive).
The figure for `O=c1[nH]c2ccccc2n1CCCN1CCN(C(c2ccccc2)c2ccccc2)CC1` [Oxatomide] is 101 (inactive); for `S=C(NCc1ccc2c(c1)OCO2)N1CCN(c2ncnc3c2oc2ccccc23)CC1` it is 132 (inactive); for `CCCCCCCCCCCCCCCCCCCC(=O)O` [Eicosanoic acid] it is 101 (inactive).
Regarding `O=C(O)C=Cc1ccc(Cn2ccnc2)cc1` [Ozagrel], the H1.0 immunofluorescence intensity is 104 (inactive).
The figure for `Cc1cc(C)c(C=C2C(=O)Nc3ccccc32)[nH]1` [VEGF Receptor 2 Kinase Inhibitor III] is 108 (inactive); for `O=C(NCCCN1CCOCC1)c1cnn2c(-c3ccccc3)cc(-c3ccccc3)nc12` it is 119 (inactive); for `C=CC1(C)CC(=O)C2(O)C(C)(O1)C(OC(C)=O)C(O)C1C(C)(C)CCC(O)C12C` (stereo not given) [Forskolin] it is 96.6 (inactive).
With `Cl.c1ccc2c(CC3=NCCN3)cccc2c1` [Naphazoline hydrochloride] the figure was 90.2 (inactive); with `Cc1cc(CS(=O)(=O)c2ccccc2)cc(OCc2ccc(CN3CCC[C@@H]3CO)cc2)c1` [PF-543 hydrochloride], 122 (inactive).
The figure for `CC(C=CC1=C(C)CCCC1(C)C)=CC=CC(C)=CC(=O)O` [Retinoic acid] is 120 (inactive); for `CCCCCC=CCC=CCC=CCC=CCCCC(=O)OC(CO)COC(=O)CCCCCCCCCCCCCCCCC` (stereo not given) [1-Stearoyl-2-arachidonoyl-glycerol] it is 98 (inactive).
